Test results taken from PubChem BioAssay.
Several values for one entry are separate records, joined by “and”; a condition that tells them apart may be missing. Equal entries are not always repeated.

Test: MELAS cybrid and Rieske KO viability enhancers – cell-based, MELAS cybrids, Rieske KO mouse fibroblasts, CellTiter-Glo, primary screen (AID 1508586);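 also: test concentration not given here; z relative to plate mean and SD of compound and empty wells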
Details: Rieske KO mouse fibroblast survival, low glucose, CellTiter-Glo 72 h

| SMILES | z-score |
| --- | --- |
| CN(C)CCCSc1ccccc1NC(=O)/C=C/c1ccccc1 | -0.0543 |
| CC(C)(O)c1ccccc1CC[C@@H](SCC1(CC(=O)O)CC1)c1cccc(/C=C/c2ccc3ccc(Cl)cc3n2)c1 | 0.134 and -0.566 |
| CN1CCN(C2=Nc3cc(F)ccc3Cc3ccccc32)CC1 | 0.127 |
| CC(=O)Nc1ccc(OCC(O)CNC(C)C)cc1 (stereo not given) | -0.287 and 0.516 |
| O=C(O)P(=O)(O)O | -0.123 |
| CC(Oc1c(Cl)cccc1Cl)C1=NCCN1 (stereo not given) | -0.104 and -1.04 |
| CCCCNc1c(C(=O)OCC)c(C)nc2c1cnn2CC | 1.7 |
| COc1cc(N)c(Cl)cc1C(=O)NC1CCN(Cc2ccccc2)CC1 | 0.069 |
| C[C@]12CCC(=O)C=C1C=C[C@@H]1[C@@H]2CC[C@@]2(C)[C@H]1CC[C@@]21CCC(=O)O1 | -0.749 and -0.289 |
| C/C=C/c1ccc(OC)cc1 | -1.37 |
| CCOC(=O)OC(C)OC1=C(C(=O)Nc2ccccn2)N(C)S(=O)(=O)c2ccccc21 (stereo not given) | -0.115 and 1.2 and 1.74 |
| COc1ccc(C(=O)NCc2ccc(OCCN(C)C)cc2)cc1OC | -0.0117 and -0.161 |
| C[C@H]1COc2c(C3(N)CC3)c(F)cc3c(=O)c(C(=O)O)cn1c23 | -0.0845 |
| CC(=O)Nc1ccc(CC(=O)O)cc1 | -0.418 |
| O=C(O)CCC(=O)c1ccc(-c2ccccc2)cc1 | 0.124 and 0.414 |
| CCN1CC(CCN2CCOCC2)C(c2ccccc2)(c2ccccc2)C1=O (stereo not given) | -0.241 and -0.506 |
| Cn1c(=O)c2c(ncn2CCO)n(C)c1=O | -0.0506 |
| CN1CCCCC1CCN1c2ccccc2Sc2ccc(S(C)=O)cc21 (stereo not given) | -0.192 and -0.653 |
| Nc1nc2c(ncn2CCC(CO)CO)c(=O)[nH]1 | -0.179 and 0.138 and 0.0729 |
| CC(C)(C(=O)c1cccnc1)c1cccnc1 | 0.502 |
